From paper PMC7862700, “An all-to-all approach to the identification of sequence-specific readers for epigenetic DNA modifications on cytosine”

What was measured:
Experiment in all cases: DAPPL (digital affinity profiling via proximity ligation, sequencing); 10 mM Tris-HCl pH 7.5, 50 mM NaCl, 1 mM DTT, 4% glycerol, room temperature, 30 min; GST-TFs on glutathione beads, 16-mer random dsDNA library, 0.1% formaldehyde crosslink after washing; high values mean tight binding
Details in all cases: protein: recombinant; tags: N-terminal GST; dsDNA, one strand shown
[1] = biological target: T1, FLI1 (Homo sapiens, UniProt Q01543 1-452)
T1 sequence: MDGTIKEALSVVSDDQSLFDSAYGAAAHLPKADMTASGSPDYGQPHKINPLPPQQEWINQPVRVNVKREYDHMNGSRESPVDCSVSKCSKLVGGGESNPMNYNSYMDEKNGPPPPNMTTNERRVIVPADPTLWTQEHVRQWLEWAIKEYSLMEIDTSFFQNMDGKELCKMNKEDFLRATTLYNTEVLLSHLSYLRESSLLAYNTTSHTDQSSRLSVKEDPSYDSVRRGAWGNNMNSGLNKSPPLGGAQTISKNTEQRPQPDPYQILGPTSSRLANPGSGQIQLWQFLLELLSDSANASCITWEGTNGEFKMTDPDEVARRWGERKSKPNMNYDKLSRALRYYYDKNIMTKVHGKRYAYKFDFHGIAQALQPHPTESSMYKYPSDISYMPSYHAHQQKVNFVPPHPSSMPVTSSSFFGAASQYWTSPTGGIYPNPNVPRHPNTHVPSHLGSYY
Outline: (§1)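 Sequencing on an Illumina NextSeq500 followed washing, crosslinking with 0.1% formaldehyde, proximity ligation (BsaI/T4 ligase, 1 h, 37 °C) and PCR amplification of pools that had been incubated for 30 min at room temperature with 200 nmole of a random double-stranded 16-mer DNA library in Tris/NaCl/DTT/glycerol buffer. Each pool held DNA-barcoded human transcription factors, expressed in yeast as GST fusions and captured on glutathione beads, plus a tag-only sample. Binding signal is a hexamer's read frequency for a factor divided by its frequency in the tag-only sample.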

[2] = biological target: T2, ELK1 (Homo sapiens, UniProt P19419 1-428)
T2 sequence: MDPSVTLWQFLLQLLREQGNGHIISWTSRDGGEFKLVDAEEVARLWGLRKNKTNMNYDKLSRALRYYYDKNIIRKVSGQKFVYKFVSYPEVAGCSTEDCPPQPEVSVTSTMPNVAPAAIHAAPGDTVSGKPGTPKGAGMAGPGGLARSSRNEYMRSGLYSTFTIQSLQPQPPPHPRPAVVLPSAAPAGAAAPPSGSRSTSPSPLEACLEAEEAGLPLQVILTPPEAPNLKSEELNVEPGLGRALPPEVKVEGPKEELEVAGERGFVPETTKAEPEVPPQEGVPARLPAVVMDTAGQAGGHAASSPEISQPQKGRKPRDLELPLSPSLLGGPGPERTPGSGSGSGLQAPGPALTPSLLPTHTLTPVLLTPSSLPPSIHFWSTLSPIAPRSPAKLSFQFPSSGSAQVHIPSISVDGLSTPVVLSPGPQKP
Outline: as §1

[3] = biological target: T3, GABPA (Homo sapiens, UniProt Q06546 1-454)
T3 sequence: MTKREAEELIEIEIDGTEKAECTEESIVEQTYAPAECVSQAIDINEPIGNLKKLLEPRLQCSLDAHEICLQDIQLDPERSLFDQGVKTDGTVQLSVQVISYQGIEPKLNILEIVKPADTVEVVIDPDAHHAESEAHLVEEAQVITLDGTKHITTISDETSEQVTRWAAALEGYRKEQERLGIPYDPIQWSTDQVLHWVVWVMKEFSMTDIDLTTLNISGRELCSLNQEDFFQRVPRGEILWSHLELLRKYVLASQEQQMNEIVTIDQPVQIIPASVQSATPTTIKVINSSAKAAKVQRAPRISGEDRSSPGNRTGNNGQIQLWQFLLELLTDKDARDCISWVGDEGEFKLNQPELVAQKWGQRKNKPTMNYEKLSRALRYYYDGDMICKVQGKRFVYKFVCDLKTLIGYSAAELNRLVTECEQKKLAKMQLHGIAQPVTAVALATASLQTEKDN
Outline: as §1

[4] = biological target: ELF1 (Homo sapiens, UniProt P32519 1-619)
Outline: as §1

[5] = biological target: SPI1 (Homo sapiens, UniProt P17947 1-270)
Outline: as §1

[6] = biological target: SPIB (Homo sapiens, UniProt Q01892 1-262)
Outline: as §1

[7] = biological target: T4, FEV (Homo sapiens, UniProt Q99581 1-238)
T4 sequence: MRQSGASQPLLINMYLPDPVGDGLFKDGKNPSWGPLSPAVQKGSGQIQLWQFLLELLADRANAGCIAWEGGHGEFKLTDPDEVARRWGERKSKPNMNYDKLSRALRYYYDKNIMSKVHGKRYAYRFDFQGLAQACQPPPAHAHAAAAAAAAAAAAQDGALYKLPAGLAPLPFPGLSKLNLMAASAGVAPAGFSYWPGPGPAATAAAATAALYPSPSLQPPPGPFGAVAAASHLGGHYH
Outline: as §1

[8] = biological target: ETV5 (Homo sapiens, UniProt P41161 1-510)
Outline: as §1

[9] = biological target: ELF4 (Homo sapiens, UniProt Q99607 1-663)
Outline: as §1

[10] = biological target: ETV1 (Homo sapiens, UniProt P50549 1-477)
Outline: as §1

[11] = biological target: T5, ERF (Homo sapiens, UniProt P50548 1-548)
T5 sequence: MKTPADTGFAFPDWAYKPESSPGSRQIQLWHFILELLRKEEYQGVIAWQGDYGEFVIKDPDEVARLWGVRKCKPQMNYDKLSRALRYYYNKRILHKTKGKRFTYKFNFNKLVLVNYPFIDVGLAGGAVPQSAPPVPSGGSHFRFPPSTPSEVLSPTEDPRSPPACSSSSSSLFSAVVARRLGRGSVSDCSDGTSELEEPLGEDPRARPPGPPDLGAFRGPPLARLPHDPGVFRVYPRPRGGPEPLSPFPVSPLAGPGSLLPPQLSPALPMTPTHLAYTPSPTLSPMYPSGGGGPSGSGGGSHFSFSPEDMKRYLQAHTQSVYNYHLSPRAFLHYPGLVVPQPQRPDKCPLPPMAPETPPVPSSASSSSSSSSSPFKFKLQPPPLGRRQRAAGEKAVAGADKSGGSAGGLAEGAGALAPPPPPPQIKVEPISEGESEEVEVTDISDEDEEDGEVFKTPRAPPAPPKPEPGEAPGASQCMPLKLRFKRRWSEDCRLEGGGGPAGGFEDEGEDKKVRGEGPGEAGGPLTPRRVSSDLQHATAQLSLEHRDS
Outline: as §1

[12] = biological target: T6, ETV3L (Homo sapiens, UniProt Q6ZN32 1-361)
T6 sequence: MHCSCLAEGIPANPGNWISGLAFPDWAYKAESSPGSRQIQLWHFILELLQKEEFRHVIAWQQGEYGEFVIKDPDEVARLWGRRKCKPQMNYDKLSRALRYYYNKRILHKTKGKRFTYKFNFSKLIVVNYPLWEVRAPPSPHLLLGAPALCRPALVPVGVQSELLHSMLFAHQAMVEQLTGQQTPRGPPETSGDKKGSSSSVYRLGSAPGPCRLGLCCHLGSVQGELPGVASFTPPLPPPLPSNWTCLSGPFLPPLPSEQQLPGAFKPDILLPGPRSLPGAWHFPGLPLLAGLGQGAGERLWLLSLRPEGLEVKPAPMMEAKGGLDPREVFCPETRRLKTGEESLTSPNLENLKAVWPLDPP
Outline: as §1

[13] = biological target: T7, ETS2 (Homo sapiens, UniProt P15036 1-469)
T7 sequence: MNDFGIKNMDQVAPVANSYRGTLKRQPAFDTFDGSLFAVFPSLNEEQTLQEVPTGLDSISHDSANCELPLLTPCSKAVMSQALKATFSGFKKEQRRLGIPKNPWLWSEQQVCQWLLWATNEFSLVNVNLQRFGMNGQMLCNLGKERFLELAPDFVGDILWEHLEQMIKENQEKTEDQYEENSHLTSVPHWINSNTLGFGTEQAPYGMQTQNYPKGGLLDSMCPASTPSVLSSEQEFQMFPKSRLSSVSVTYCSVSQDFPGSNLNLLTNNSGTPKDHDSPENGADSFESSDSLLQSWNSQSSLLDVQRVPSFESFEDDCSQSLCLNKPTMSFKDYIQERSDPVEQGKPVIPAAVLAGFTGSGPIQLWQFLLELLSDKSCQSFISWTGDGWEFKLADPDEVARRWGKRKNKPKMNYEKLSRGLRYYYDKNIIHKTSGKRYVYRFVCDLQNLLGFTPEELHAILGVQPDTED
Outline: as §1

[14] = biological target: T8, ERG (Homo sapiens, UniProt P11308 1-479)
T8 sequence: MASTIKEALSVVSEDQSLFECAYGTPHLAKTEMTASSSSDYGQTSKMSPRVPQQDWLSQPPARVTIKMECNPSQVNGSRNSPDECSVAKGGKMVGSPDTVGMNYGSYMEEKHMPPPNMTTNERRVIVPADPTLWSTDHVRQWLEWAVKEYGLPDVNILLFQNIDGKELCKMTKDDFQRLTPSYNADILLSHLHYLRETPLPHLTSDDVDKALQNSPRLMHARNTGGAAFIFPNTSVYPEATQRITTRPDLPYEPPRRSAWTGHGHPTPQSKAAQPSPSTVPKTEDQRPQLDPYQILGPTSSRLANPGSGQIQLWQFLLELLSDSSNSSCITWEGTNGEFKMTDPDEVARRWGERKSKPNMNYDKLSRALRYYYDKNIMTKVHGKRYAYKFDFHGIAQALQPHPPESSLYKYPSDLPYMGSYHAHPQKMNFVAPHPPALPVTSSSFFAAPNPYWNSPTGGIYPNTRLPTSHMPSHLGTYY
Outline: as §1

[15] = biological target: T9, EHF (Homo sapiens, UniProt Q9NZC4 1-300)
T9 sequence: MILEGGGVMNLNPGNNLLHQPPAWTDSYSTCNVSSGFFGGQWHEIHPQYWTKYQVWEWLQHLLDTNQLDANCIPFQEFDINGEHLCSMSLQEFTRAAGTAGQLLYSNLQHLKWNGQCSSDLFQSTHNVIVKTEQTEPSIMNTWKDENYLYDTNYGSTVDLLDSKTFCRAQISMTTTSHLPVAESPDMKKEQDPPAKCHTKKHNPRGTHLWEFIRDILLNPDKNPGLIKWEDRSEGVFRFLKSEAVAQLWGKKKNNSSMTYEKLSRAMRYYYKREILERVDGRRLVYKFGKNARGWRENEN
Outline: as §1

[16] = biological target: T10, ELK3 (Homo sapiens, UniProt P41970 1-407)
T10 sequence: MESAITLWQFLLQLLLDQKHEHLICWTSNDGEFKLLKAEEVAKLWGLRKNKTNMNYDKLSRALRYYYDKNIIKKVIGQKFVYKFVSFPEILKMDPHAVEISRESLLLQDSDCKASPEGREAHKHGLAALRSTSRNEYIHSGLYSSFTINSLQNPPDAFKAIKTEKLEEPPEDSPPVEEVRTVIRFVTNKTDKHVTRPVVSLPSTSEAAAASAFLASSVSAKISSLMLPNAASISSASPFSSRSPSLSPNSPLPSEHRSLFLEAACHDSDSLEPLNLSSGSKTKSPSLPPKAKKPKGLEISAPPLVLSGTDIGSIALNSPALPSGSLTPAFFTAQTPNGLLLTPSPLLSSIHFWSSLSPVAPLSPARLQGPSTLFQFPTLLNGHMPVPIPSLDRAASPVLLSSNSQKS
Outline: as §1

[17] = biological target: T11, SPDEF (Homo sapiens, UniProt O95238 1-335)
T11 sequence: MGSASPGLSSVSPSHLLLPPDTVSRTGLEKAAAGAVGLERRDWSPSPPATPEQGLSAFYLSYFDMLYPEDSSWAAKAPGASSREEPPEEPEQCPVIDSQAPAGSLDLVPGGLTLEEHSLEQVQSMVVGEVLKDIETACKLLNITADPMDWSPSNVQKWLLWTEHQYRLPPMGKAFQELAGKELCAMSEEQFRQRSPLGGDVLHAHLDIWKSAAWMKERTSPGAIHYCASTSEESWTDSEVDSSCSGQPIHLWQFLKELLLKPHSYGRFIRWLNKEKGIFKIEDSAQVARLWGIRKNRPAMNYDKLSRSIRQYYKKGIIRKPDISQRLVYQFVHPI
Outline: as §1

[18] = biological target: ETV6 (Homo sapiens, UniProt P41212 1-452)
Outline: as §1

Sequence of ELF1 (P32519 whole entry): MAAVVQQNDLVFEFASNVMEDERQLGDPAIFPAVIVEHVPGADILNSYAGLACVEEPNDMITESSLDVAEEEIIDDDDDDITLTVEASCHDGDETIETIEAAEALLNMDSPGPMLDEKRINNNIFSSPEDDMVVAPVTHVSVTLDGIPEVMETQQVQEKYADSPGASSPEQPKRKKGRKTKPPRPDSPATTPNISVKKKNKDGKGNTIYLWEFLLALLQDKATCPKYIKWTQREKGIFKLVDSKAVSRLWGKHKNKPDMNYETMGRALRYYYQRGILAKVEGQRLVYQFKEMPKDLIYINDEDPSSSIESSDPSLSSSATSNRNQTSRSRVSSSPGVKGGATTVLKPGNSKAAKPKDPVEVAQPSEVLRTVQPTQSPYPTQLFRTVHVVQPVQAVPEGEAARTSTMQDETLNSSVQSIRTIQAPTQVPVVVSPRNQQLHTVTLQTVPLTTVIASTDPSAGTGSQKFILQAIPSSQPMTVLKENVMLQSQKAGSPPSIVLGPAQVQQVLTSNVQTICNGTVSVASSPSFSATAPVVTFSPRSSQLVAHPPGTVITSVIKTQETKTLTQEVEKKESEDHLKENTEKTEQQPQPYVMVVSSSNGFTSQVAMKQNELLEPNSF
Sequence of ETV1 (P50549 whole entry): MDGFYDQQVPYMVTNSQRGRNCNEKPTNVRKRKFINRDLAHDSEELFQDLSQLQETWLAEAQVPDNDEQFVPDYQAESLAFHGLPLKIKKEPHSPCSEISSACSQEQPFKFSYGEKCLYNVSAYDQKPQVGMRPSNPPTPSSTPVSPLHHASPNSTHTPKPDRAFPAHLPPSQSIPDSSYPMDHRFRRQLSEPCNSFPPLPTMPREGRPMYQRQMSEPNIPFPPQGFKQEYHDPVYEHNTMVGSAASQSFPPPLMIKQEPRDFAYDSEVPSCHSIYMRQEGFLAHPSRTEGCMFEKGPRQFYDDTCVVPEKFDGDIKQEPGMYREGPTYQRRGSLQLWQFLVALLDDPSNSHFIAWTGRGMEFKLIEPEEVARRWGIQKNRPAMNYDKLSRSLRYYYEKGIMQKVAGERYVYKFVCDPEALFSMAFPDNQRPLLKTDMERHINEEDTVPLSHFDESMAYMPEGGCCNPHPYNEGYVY
Sequence of ELF4 (Q99607 whole entry): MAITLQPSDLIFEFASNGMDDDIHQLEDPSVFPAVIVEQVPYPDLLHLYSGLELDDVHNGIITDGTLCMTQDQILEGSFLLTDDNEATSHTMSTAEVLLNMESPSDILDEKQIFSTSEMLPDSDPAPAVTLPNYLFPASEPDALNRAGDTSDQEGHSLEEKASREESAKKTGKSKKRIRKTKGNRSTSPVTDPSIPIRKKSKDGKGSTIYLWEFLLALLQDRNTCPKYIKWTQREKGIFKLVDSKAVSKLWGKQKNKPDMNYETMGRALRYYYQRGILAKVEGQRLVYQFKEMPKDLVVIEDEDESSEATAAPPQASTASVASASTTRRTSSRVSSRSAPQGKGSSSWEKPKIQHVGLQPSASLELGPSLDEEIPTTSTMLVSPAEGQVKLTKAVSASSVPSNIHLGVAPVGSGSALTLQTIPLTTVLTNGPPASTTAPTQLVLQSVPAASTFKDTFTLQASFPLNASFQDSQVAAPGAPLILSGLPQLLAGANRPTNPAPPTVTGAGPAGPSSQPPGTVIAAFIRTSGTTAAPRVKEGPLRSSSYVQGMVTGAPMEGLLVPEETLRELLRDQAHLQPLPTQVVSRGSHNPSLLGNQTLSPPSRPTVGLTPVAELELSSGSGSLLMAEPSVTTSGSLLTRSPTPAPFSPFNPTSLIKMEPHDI
Sequence of ETV5 (P41161 whole entry): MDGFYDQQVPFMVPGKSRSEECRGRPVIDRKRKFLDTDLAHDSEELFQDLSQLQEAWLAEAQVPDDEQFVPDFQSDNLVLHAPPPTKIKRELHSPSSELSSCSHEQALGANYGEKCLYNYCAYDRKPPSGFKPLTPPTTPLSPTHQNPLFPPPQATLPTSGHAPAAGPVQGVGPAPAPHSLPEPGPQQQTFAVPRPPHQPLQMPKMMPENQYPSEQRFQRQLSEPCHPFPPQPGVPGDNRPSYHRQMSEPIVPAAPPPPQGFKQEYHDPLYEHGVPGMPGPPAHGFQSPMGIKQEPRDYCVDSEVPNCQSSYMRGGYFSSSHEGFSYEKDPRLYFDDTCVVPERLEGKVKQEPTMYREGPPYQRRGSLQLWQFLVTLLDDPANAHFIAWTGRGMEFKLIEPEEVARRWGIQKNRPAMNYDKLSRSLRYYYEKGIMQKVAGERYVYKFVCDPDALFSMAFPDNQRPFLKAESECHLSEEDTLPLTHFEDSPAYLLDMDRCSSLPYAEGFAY
Sequence of SPIB (Q01892 whole entry): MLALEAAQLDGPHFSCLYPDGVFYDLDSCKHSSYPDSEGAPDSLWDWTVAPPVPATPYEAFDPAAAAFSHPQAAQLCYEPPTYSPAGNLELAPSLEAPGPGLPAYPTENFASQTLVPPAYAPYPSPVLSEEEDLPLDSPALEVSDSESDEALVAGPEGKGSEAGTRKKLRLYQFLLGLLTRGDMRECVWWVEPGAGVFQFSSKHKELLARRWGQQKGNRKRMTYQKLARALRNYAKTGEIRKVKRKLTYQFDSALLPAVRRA
Sequence of ETV6 (P41212 whole entry): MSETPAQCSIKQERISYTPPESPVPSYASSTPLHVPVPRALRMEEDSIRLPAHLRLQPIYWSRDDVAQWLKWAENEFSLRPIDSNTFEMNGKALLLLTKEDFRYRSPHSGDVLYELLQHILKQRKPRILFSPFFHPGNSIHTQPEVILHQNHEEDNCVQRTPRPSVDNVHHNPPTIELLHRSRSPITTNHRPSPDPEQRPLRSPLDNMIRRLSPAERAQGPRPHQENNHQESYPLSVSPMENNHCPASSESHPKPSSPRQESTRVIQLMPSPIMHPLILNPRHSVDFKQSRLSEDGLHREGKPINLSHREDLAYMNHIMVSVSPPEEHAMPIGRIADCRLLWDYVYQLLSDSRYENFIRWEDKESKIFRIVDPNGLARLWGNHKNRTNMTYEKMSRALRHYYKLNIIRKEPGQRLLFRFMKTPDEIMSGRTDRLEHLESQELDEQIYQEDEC

Sequence	binding signal [1]	binding signal [2]	binding signal [3]	binding signal [4]	binding signal [5]	binding signal [6]	binding signal [7]	binding signal [8]	binding signal [9]	binding signal [10]	binding signal [11]	binding signal [12]	binding signal [13]	binding signal [14]	binding signal [15]	binding signal [16]	binding signal [17]	binding signal [18]
GCCTGA	1.05 fold enrichment (6-mer frequency, TF over GST control)	1.13 fold enrichment (6-mer frequency, TF over GST control)	1.11 fold enrichment (6-mer frequency, TF over GST control)	1.04 fold enrichment (6-mer frequency, TF over GST control)	1.05 fold enrichment (6-mer frequency, TF over GST control)	1.09 fold enrichment (6-mer frequency, TF over GST control)	1.1 fold enrichment (6-mer frequency, TF over GST control)	1.09 fold enrichment (6-mer frequency, TF over GST control)	1.06 fold enrichment (6-mer frequency, TF over GST control)	1.05 fold enrichment (6-mer frequency, TF over GST control)	1.07 fold enrichment (6-mer frequency, TF over GST control)	1.12 fold enrichment (6-mer frequency, TF over GST control)	1.02 fold enrichment (6-mer frequency, TF over GST control)	–	–	–	–	–
CATACA	1.11 fold enrichment (6-mer frequency, TF over GST control)	1.04 fold enrichment (6-mer frequency, TF over GST control)	1.08 fold enrichment (6-mer frequency, TF over GST control)	1.06 fold enrichment (6-mer frequency, TF over GST control)	1.05 fold enrichment (6-mer frequency, TF over GST control)	1.08 fold enrichment (6-mer frequency, TF over GST control)	1.07 fold enrichment (6-mer frequency, TF over GST control)	1.05 fold enrichment (6-mer frequency, TF over GST control)	1.15 fold enrichment (6-mer frequency, TF over GST control)	1.02 fold enrichment (6-mer frequency, TF over GST control)	1.15 fold enrichment (6-mer frequency, TF over GST control)	–	1.06 fold enrichment (6-mer frequency, TF over GST control)	1.07 fold enrichment (6-mer frequency, TF over GST control)	1.03 fold enrichment (6-mer frequency, TF over GST control)	1.22 fold enrichment (6-mer frequency, TF over GST control)	1.05 fold enrichment (6-mer frequency, TF over GST control)	1.01 fold enrichment (6-mer frequency, TF over GST control)
